PubChem BioAssay (EPA / NIEHS)
The source made the active and inactive calls. How the source made its calls: active means hit-call score of the fitted dose curve at least 0.9, where 1 is the maximum; inactive means score below 0.9.

Each compound was assayed on Interferon-gamma inducible Protein 10 (IP10), CXCL10 (gene 3627) (assay: BSK_BE3C_IP10: BioMAP Diversity Plus: BE3C Assay for Interferon-gamma inducible Protein 10 (IP10) Biomarker Activity (AID 2283034)). Conditions: primary human bronchial epithelial cells; actives raise or lower the signal.
Description: BSK_BE3C is a cell-based, multiplexed-readout assay that uses bronchial epithelial cell, a human lung primary cell, with measurements taken at 24 hours after chemical dosing in a 96-well plate.BSK_BE3C_IP10 is an assay component measured in the BSK_BE3C assay. It measures IP-10 antibody related to regulation of gene expression using ELISA technology.Data from the assay component BSK_BE3C_IP10 was analyzed into 1 assay endpoint. This assay endpoint, BSK_BE3C_IP10, was analyzed with bidirectional fitting relative to DMSO as the negative control and baseline of activity. Using a type of binding reporter, gain or loss-of-signal activity can be used to understand changes in the signaling as they relate to the gene CXCL10. Furthermore, this assay endpoint can be referred to as a primary readout, because this assay has produced multiple assay endpoints where this one serves a signaling function. To generalize the intended target to other relatable targets, this assay endpoint is annotated to the cytokine intended target family, where the subfamily is chemotactic factor.
The levels of cell surface (or secreted, indicated by the prefix "s") biomarker endpoints were measured by ELISA. Overt cytotoxicity to cells in confluent adherent cultures (all systems other than the BT system) was assessed by measuring total protein levels using sulforhodamine B (SRB) staining in parallel cultures at the time of biomarker measurements, indicated as SRB endpoints. For proliferation assays for adherent cell types, individual cell types are cultured at sub-confluence and relative cell numbers quantified by SRB staining at time points optimized for each system (48 h: 3C and CASM3C systems; 72 h: BT and HDF3CGF systems; 96 h: SAg system). SRB was performed by staining cells with 0.1% SRB after fixation with 10% TCA and reading wells at 560 nm.Viability and proliferation of PBMC (T cells) was quantified by Alamar Blue reduction for the SAg and BT systems. For PBMC viability (referred to as PBMC Cytotoxicity within the assay endpoint names), cells were plated (75,000/well in a 96-well plate) and then chemical samples added for 1 h before addition of activators, SEB and TSST-1 (20 ng/mL final concentration each). Cells were incubated for 90 h. Then, Alamar Blue (20 uL/well) (Invitrogen, Cat DAL1100) was added for 6 h, and the plates were read with a fluorescence microplate reader at 546/580 nm (excitation/emission). For PBMC proliferation, cells were plated and activated as above but incubated for only 16 h prior to addition of Alamar Blue. Plates were read after 6 h.

SMILES | outcome | AC50
CCC(C)n1c(=O)[nH]c(C)c(Br)c1=O (stereo not given) | inactive | –
O=c1n(Cl)c(=O)n(Cl)c(=O)n1Cl | inactive | –
CCOc1nc(C(Cl)(Cl)Cl)ns1 | inactive | –
N#CN=C1SCCN1Cc1ccc(Cl)nc1 | inactive | –
CN/C(=N\[N+](=O)[O-])NCc1cnc(Cl)s1 | inactive | –
Cc1nc(N(C)C)nc(OC(=O)N(C)C)c1C | inactive | –
COc1ccc(-c2ccccc2)cc1NNC(=O)OC(C)C | inactive | –
CC(C)(C)C(=O)C(Oc1ccc(Cl)cc1)n1cncn1 (stereo not given) | inactive | –
CCCCC(C#N)(Cn1cncn1)c1ccc(Cl)cc1 (stereo not given) | inactive | –
CCNP(=S)(OC)O/C(C)=C/C(=O)OC(C)C (stereo not given) | inactive | –
Nc1c(Cl)c(Cl)nc(C(=O)O)c1Cl | inactive | –
CNC(=O)N(C)c1nnc(C(C)(C)C)s1 | inactive | –
CS(=O)(=O)c1cc(C(F)(F)F)ccc1C(=O)c1cnoc1C1CC1 | – | 4.13 µM (active)
CNC(=O)Oc1cccc2ccccc12 | inactive | –
CCOC(=O)C(C)OC(=O)c1cc(Oc2ccc(C(F)(F)F)cc2Cl)ccc1[N+](=O)[O-] (stereo not given) | inactive | –
CC(C)N1C(=O)N(c2ccccc2)CSC1=NC(C)(C)C | – | 30.4 µM (active)
CO/N=C(/C1=NOCCO1)c1ccccc1Oc1ncnc(Oc2ccccc2Cl)c1F | inactive | –
CCN(CC)c1nc(C)cc(OP(=S)(OC)OC)n1 | inactive | –
CC1(C)CCC(=Cc2ccc(Cl)cc2)C1(O)Cn1cncn1 (stereo not given) | inactive | –
COc1cc(OC)nc(NC(=O)NS(=O)(=O)c2ncccc2OCC(F)(F)F)n1 | inactive | –

SMILES | outcome | AC50
N#Cc1c(Cl)cccc1Cl | inactive | –
O=C(O)c1c(Cl)ccc2cc(Cl)cnc12 | inactive | –
CC(C)N1C(=O)c2ccccc2NS1(=O)=O | inactive | –
CC(C)C1(C)N=C(c2ncccc2C(=O)O)NC1=O (stereo not given) | inactive | –
CC1(C)C(C(=O)OC(C#N)c2cccc(Oc3ccccc3)c2)C1(C)C (stereo not given) | inactive | –
COP(=S)(OC)SCn1nnc2ccccc2c1=O | inactive | –
CC(C)Oc1cccc(NC(=O)c2ccccc2C(F)(F)F)c1 | inactive | –
Cc1cc(C)nc(Nc2ccccc2)n1 | inactive | –
O=C1C2CC=CCC2C(=O)N1SC(Cl)(Cl)Cl (stereo not given) | – | 11.9 µM (active)
CCN(CC)C(=O)C(C)Oc1cccc2ccccc12 (stereo not given) | inactive | –
Nc1cnn(-c2ccccc2)c(=O)c1Cl | inactive | –
COP(=O)(OC)O/C(C)=C/C(=O)N(C)C | inactive | –
C=C(C)CN(CC)c1c([N+](=O)[O-])cc(C(F)(F)F)cc1[N+](=O)[O-] | inactive | –
CCNC(=O)NC(=O)C(C#N)=NOC | inactive | –
Cc1cnc(C2=NC(C)(C(C)C)C(=O)N2)c(C(=O)O)c1 (stereo not given) | inactive | –
COC(=O)c1c(C(F)F)nc(C(F)(F)F)c(C2=NCCS2)c1CC(C)C | – | 17.7 µM (active)
CC(C)=CC1C(C(=O)OCc2coc(Cc3ccccc3)c2)C1(C)C (stereo not given) | inactive | –
CCCCC(O)(Cn1cncn1)c1ccc(Cl)cc1Cl (stereo not given) | – | 26.8 µM (active)
COCC(C)N(C(=O)CCl)c1c(C)csc1C (stereo not given) | inactive | –
O=C(Nc1ccccc1-c1ccc(Cl)cc1)c1cccnc1Cl | inactive | –
